# Test results taken from the supplement of paper PMC12339681.
# Where a name gives a salt, the structure may show the parent alone.
# Test system: PBMC-derived induced microglia-like cells (piMGLC)
# Assay: synaptosome phagocytic index relative to DMSO control (fraction of DMSO); higher = more phagocytosis
# Conditions: concentration: 10 uM (2 uM for compounds listed in Table S2); pretreatment time: 24 h; assay time: 3 h
# Method: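 PBMC-derived induced microglia-like cells (piMGLCs) in 96-well plates were pretreated for 24 h with CNS-penetrant library compounds (MedChemExpress HY-L028), mostly at 10 uM; Table S2 lists 9 compounds at 2 uM. pHrodo-Red-labelled human iPSC-neuron synaptosomes (3 ug/well) were then added for 3 h, and cells were fixed and imaged by confocal microscopy. Phagocytic index (synaptosome area / cell count, CellProfiler) is a mean over 3 replicate wells on different plates, normalized to the DMSO control. Compounds leaving <10% of DMSO cell count were marked toxic and given no value.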
row,SMILES,synaptosome phagocytic index
1,C=C(C)[C@H]1CN[C@H](C(=O)O)[C@H]1CC(=O)O [Kainic_acid],0.701
2,CC(C)(NC(=O)O[C@@H]1CN2CCC1CC2)c1csc(-c2ccc(F)cc2)n1 [Ibiglustat_(L-Malic_acid)],1.05
3,NCCc1c[nH]c2ccc(O)cc12 [Serotonin_hydrochloride],0.812
4,NCC(CC(=O)O)c1ccc(Cl)cc1 (stereo unspecified) [Baclofen],0.783
5,COc1ccc(C(CN(C)C)C2(O)CCCCC2)cc1 (stereo unspecified) [Venlafaxine_(hydrochloride)],1.02
6,Clc1ccc(N2CCN(Cc3c[nH]c4ncccc34)CC2)cc1,0.89
7,FC(F)(F)c1ccc(N2CCNCC2)nc1Cl,1.17
8,CCOC(=O)c1cncn1[C@H](C)c1ccccc1 [Etomidate],0.926
9,CCC(=O)O[C@H]1CC[C@H]2[C@@H]3CCC4=CC(=O)CC[C@]4(C)[C@H]3CC[C@]12C [Testosterone_propionate],0.807
10,Cc1cccc([C@H](C)c2c[nH]cn2)c1C [Dexmedetomidine_(hydrochloride)],0.931
11,COc1cccc(NCC(F)Cn2c3ccc(Br)cc3c3cc(Br)ccc32)c1 (stereo unspecified),0.0819
12,CC(C)(NC(=O)O[C@@H]1CN2CCC1CC2)c1csc(-c2ccc(F)cc2)n1 [Ibiglustat],1.26
13,COc1ccc(C=C2CCCN=C2c2cccnc2)c(OC)c1 [GTS-21_(dihydrochloride)],0.922
14,CCN(C)C(=O)Oc1cccc([C@H](C)N(C)C)c1 [Rivastigmine_(tartrate)],1.02
15,CC[C@@H](C(N)=O)N1CCCC1=O [Levetiracetam],0.711
16,C/C(=C\c1csc(C)n1)[C@@H]1C[C@@H]2O[C@]2(C)CCC[C@H](C)[C@H](O)[C@@H](C)C(=O)C(C)(C)[C@@H](O)CC(=O)O1 [Epothilone_B],0.842
17,O=C(NO)c1cnc(NC2(c3ccccc3)CCC(F)(F)CC2)nc1,0.867
18,CCOC(=O)c1cncn1[C@H](C)c1ccccc1 [Etomidate_(hydrochloride)],0.749

row,SMILES,synaptosome phagocytic index
1,CNCC/C=C/c1cccnc1 [Rivanicline_hemioxalate],0.922
2,N[C@@H]1C[C@H]1c1ccccc1 [Tranylcypromine_(hemisulfate)],0.949
3,Cn1c(CCCC(=O)O)nc2cc(N(CCCl)CCCl)ccc21 [Bendamustine_(hydrochloride)],0.95
4,O=S(=O)(CC1CS1)c1ccc(Oc2ccccc2)cc1 (stereo unspecified),0.514
5,CCN(CCCl)Cc1ccccc1Br [DSP-4_(hydrochloride)],1.15
6,Cc1sc2c(c1C)C(c1ccc(Cl)cc1)=N[C@@H](CC(=O)OC(C)(C)C)c1nnc(C)n1-2,0.3
7,Cn1cc(C2=C(c3cn(C4CCN(Cc5ccccn5)CC4)c4ccccc34)C(=O)NC2=O)c2ccccc21 [Enzastaurin],0.997
8,C1=CC[C@@H](c2cccnc2)NC1 [Anatabine_(dicitrate)],0.984
9,CN(C)C(=O)Oc1ccc[n+](C)c1 [Pyridostigmine_(bromide)],0.814
10,CN(C)c1cc2c(cc1Sc1nc3c(N)nccc3n1CCNCC(C)(C)C)OCO2 [Debio_0932],0.767
11,CCN(C)C(=O)Oc1cccc([C@H](C)N(C)C)c1 [Rivastigmine],1.03
12,CN1Cc2cc(Cl)ccc2-n2c(nnc2[C@H]2CC[C@H](Oc3ccccn3)CC2)C1 [Balovaptan],1.09
13,CN1CCc2ccccc2C1CNC(=O)c1ccc(Cl)c(Cl)c1 (stereo unspecified),0.901
14,CNC(=O)ON(C(C)=O)C(=O)NC [Caracemide],0.78
15,CN1C[C@H](C(=O)N[C@]2(C)O[C@@]3(O)[C@@H]4CCCN4C(=O)[C@H](Cc4ccccc4)N3C2=O)C[C@@H]2c3cccc4[nH]cc(c34)C[C@H]21 [Dihydroergotamine_(mesylate)],0.976
16,COc1ccc(OC)c(C(=O)N[C@@H]2CN3CCC2CC3)c1,0.646
17,COc1cc2c(cc1OC)C1CC(=O)C(CC(C)C)CN1CC2 (stereo unspecified) [Tetrabenazine],0.906
18,NCC1(CC(=O)O)CCCCC1 [Gabapentin],0.686
